Source: PubChem BioAssay
Pf growth 48h = P. falciparum growth inhibition at 48 hours (one generation); P. falciparum luciferase growth in erythrocytes, 48 h; Potency, µM (top dose mostly 28.7 µM), for inactives: at the highest dose activity change, negative = inhibition, usual class: inhibitors; 5.9% of 310,000 active; AID 504832; also: potency is read from the fitted curve at half-maximal effect; % is scaled to controls: 0 for no effect and ±100 for the full control effect
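Parasite viability was followed by luminescence of a genomically integrated firefly luciferase. Cultures held 0.1% parasitemia at 2% hematocrit (final), incubated under 5% CO2 at 37 C.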
Shiga inhibitor = inhibitors of Shiga toxin in Vero cells | Vero cells, Shiga toxin protein synthesis inhibition reporter | inhibition, % at 38.7 µM | 9.2% of 290,000 active | AID 2315; in the data active = inhibition mostly above about 28%, no sharp cut-off; inactive = mostly below about 43%; also: 0% is about no effect
CHX counter = affects cycloheximide protein synthesis inhibition readout, counter-screen. cell reporter, cycloheximide protein synthesis inhibition counterscreen. max response, %. 12% of 300,000 active; in the data active = max response mostly above about 13%, no sharp cut-off; inactive = mostly below about 14%; also: read at 38.3 µM for the half of the compounds with a filed dose; 0% is about no effect
FBPA Giardia inh = blocks Giardia fructose-bisphosphate aldolase activity; A8B2U2; purified Giardia FBPA; 0.71% of 290,000 active; Potency, µM (doses to about 59.6 µM), for inactives: at the top dose activity, negative = inhibition, hits mostly inhibitors; also: potency is read from the fitted curve at half-maximal effect; % is scaled to controls: 0 for no effect and ±100 for the full control effect; nearly all actives have a fitted effect of over 55% in size
Target sequence (A8B2U2 whole entry, looked up): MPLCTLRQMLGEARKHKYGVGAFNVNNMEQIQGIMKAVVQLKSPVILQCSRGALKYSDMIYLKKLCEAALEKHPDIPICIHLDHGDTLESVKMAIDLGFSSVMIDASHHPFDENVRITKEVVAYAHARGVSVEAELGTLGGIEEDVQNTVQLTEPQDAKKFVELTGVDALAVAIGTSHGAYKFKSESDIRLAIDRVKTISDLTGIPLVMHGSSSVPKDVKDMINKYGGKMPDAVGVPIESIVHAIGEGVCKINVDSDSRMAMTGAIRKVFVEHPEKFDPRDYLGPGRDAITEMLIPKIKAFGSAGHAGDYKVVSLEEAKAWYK
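Giardia FBPA (40 nM reagent) was preincubated 10 min at RT with compound (up to 57.5 uM final), then substrate plus GAPDH/TPI/NAD/arsenate coupling system with diaphorase/resazurin was added; resorufin fluorescence (525/598 nm) was read after 20 min.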
Pf growth 96h = P. falciparum growth inhibition at 96 hours. P. falciparum luciferase reporter growth, 96 h. Potency, µM (doses to about 28.7 µM), for inactives: at the highest dose activity change, negative = inhibition, usual class: inhibitors. 6.9% of 320,000 active; also: potency is read from the fitted curve at half-maximal effect; % is scaled to controls: 0 for no effect and ±100 for the full control effect
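Readout is luminescence from an integrated firefly luciferase in P. falciparum. Red cells, 2% hematocrit and 0.05% parasitemia final, were cultured with compound through two parasite generations (96 hours) at 37 C, 5% CO2.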
NS1 function inh = inhibitors of influenza NS1 protein function; Potency, µM (highest dose often 46.1 µM), for inactives: at the top dose activity, positive = more growth; 0.4% of 270,000 active; calls by dose curve; also: potency is read from the fitted curve at half-maximal effect; actives are rising curves; nearly all actives have a fitted effect of over 50% in size
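A cell-based growth assay was used: compounds that relieve NS1-induced slow growth of budding yeast raise OD600. Assay medium was yeast nitrogen base with ammonium sulphate and -URA supplement, pH 6.0, with 2% galactose.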
The depositor's hits bear a star; i = inactive; ? = inconclusive; · = not tested or not shown; [ ] = another dose, or the depositor's remark. The list is not random: actives were taken first. Their share in the collection is about 21%. Unless noted, calls follow the shape of the dose curve; as a rule, active = well fitted curve in the direction sought with a large enough effect; inconclusive = small, poorly fitted or top-dose-only effect, or another doubt; inactive = no such curve, though single readings can be large; an effect the other way counts as inactive or inconclusive.

SMILES | Pf growth 48h | Shiga inhibitor | CHX counter | FBPA Giardia inh | Pf growth 96h | NS1 function inh
O=c1c2sc(-c3ccccc3)cc2nc2n1CCCCC2 | 300% | 56* | 53* | 1% | i | -35%
O=c1[nH]cc(N=Cc2cc([N+](=O)[O-])ccc2O)c(=O)[nH]1 | 23% | -6 | -1 | 26% | 12% | -50%
COc1ccc(Oc2nc(Oc3ccc(OC)cc3)nc(Oc3ccc(OC)cc3)n2)cc1 | 20% | -12 | -1 | 3% | 29% | 11%
O=C(O)c1ccc(OCc2ccccc2)c(Cl)c1 | · | · | · | · | · | -30%
CC(C)N1CCN(c2ccc(OC[C@H]3CO[C@](Cn4cncn4)(c4ccc(Cl)cc4Cl)O3)cc2)CC1 | 13µM* | · | · | · | 9.3µM* | ·
C=C(C)Cn1cnc2c(oc3nc4c(cc32)CCCC4)c1=O | 140% | 46* | 33* | -1% | 12µM* | -7%
O=C(OCC(=O)c1cccc2ccccc12)c1ccc(CO)cc1 | 140% | 77* | 42* | -25% | 148% | -55%
CC(C)c1ccc(OCC(=O)NC2CCCC2)cc1 | ? | 63* | 34* | 6% | -6% | -39%
COc1cccc(C2NC(=O)CCC2[N+](=O)[O-])c1OC (stereo unspecified) | 3% | -1 | -2 | 5% | 41% | -1%
COc1ccc(OC)c(S(=O)(=O)Nc2ccc(CC(=O)O)cc2)c1 | 5% | -9 | -1 | 14% | 13µM* | 3%
CCOc1ccc(S(=O)(=O)O)c2cccnc12 | 4% | · | · | · | -11% | ·
CCc1ccc(C2CC(=O)N(c3ccc(F)cc3)C3=C2C(=O)OC3)cc1 (stereo unspecified) | -6% | 1 | -1 | -2% | ? | ·
CCCN1C(=O)c2[nH]nc(-c3cc(Cl)c(C)cc3O)c2C1c1ccc(O)c(OC)c1 (stereo unspecified) | ? | -7 | -1 | -7% | 10µM* | 10%
COc1cc2c(c(OC)c1OC)-c1c(cc3c(c1OC)OCO3)[C@@H](OC(C)=O)[C@H](C)[C@H](C)C2 | 13µM* | 17 | -4 | -5% | 10µM* | ?
S=c1nc(-c2ccccc2)c(-c2ccccc2)n[nH]1 | 46% | -13 | -5 | 2% | 66% | -2%
C=CCNC(=S)NCc1ccccc1 | 20% | 1 | 1 | -10% | -3% | 5%
Cc1cccnc1NC(=O)c1cccc(S(=O)(=O)N2CCCc3ccccc32)c1 | ? | 19 | 26* | · | ? | 4%
Cc1ccc(C)c(S(=O)(=O)C(C#N)c2nc3ccccc3nc2N2CCCC2)c1 (stereo unspecified) | ? | -6 | 17 | ? | 25% | 23%
CC(=O)c1ccc(N2CCN(CC(=O)Nc3ccc4c(c3)OCCO4)CC2)cc1 | 71% | 8 | 5 | · | ? | -20%
CC(OC(=O)CSc1ccccc1)C(=O)NC1CCCCC1C (stereo unspecified) | -7% | · | · | · | 59% | ·
O=C(Cn1cnc2ccccc21)Nc1ccc2c(c1)OCCCO2 | 41% | · | · | · | 34% | ·
COc1ccc(OC)c(Cc2nnc(CCC(=O)NCc3nc4ccccc4s3)o2)c1 | 0% | 32 | 16 | -6% | 7.4µM* | 1%
COc1ccc(C(NC(C)=O)c2cc(Cl)c3cccnc3c2O)cc1 (stereo unspecified) | ? | · | -5 | 12% | ? | -14%
COc1cccc(/C=N/NC(=O)c2[nH]c(C)c(C(=O)N/N=C/c3cccc(OC)c3O)c2C)c1O | 9.3µM* | 112 | 40* | ? | · | -6%
C=C(C)CNC(=S)N/N=C/c1ccc(NC(C)=O)cc1 | 0% | 11 | -3 | -18% | 7% | 5%
SMILES | Pf growth 48h | Shiga inhibitor | CHX counter | FBPA Giardia inh | Pf growth 96h | NS1 function inh
C=CCn1c(C)csc1=Nc1ccccc1C | 49% | 75 | 30* | -16% | ? | -3%
O=C(CNCC1CCCO1)Nc1ccc([N+](=O)[O-])cc1C(=O)Nc1ccccc1F (stereo unspecified) | ? | -2 | -1 | -2% | 5.9µM* | -1%
CN(C)CCCN1C(=O)C(=O)/C(=C(/O)c2ccc3c(c2)OCCO3)C1c1ccccn1 (stereo unspecified) | · | · | · | · | · | 5%
COc1cccc(/C(C)=N/N=C(\C)c2cccc(OC)c2)c1 | 160% | 39* | 34* | -2% | 1% | -23%
COc1ccccc1CN1CCCCCC1 | 9% | 0 | 2 | ? | 67% | 15%
Fc1cccc2sc(Nc3nnc(-c4ccccc4)o3)nc12 | 26% | 46* | 27* | -4% | 112% | -45%
COc1ccc(/C=N/Nc2ccc([N+](=O)[O-])cc2)cc1O | 0%[0.00184 µM] | 80* | 26* | -15% | 17% | -64%
COc1ccccc1OCC(=O)Nc1c2c(nn1-c1ccccc1)CS(=O)(=O)C2 | 4% | 10 | 8 | · | 3% | 6%
